From PubChem BioAssay AID651815 (National Center for Advancing Translational Sciences (NCATS), 2012) come the findings set out here.

Structures are written as SMILES. The campaign covered roughly 2,100 compounds. About 1,100 (52%) were called active. Roughly 29% stayed inconclusive and do not appear here. The call rests on the fitted dose curve; in most records, active means well fitted inhibition curve with a large enough effect; inconclusive means small, poorly fitted or top-dose-only effect; inactive means no such curve, though single readings can be large or run the other way. So high a share suggests a set chosen from earlier hits. The list shows a part of the results.
Potency means the concentration at half of the fitted maximal effect.

Chain of DNA dC->dU-editing enzyme APOBEC-3F (Homo sapiens) (Q8IUX4 whole entry, looked up): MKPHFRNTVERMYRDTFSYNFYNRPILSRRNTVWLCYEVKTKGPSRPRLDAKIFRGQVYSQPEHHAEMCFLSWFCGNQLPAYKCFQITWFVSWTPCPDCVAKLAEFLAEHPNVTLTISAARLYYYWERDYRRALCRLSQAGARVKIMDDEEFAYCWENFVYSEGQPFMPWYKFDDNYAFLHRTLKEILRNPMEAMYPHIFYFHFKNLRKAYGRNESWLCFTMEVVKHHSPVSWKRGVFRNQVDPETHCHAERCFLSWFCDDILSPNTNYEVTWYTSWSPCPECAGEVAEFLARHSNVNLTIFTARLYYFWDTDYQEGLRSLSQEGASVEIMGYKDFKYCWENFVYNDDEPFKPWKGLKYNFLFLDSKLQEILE

This experiment concerns the target DNA dC->dU-editing enzyme APOBEC-3F (Homo sapiens) (UniProt Q8IUX4). Put plainly: qHTS for inhibitors of Vif-A3F interactions: Cherry picks counterscreen. Further: nearly all actives have a fitted effect of over 65% in size. As to conditions: HeLa A3F-eYFP/Vif cells, eYFP fluorescence, 24 h; series mostly up to 46.1 µM. The method in brief: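 Rescue of Vif-driven A3F-eYFP degradation read as cellular eYFP fluorescence after 24 h compound exposure (several concentrations) in stable HeLa cells; MG132 (2 mM stock) as positive control.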
Take `O=C1c2ccccc2C(=O)c2cc(N3CCCCC3)ccc21`: the Potency is 7.04 µM (active).
Next, `O=C1c2cccc3c(N4CCCCC4)ccc(c23)C(=O)N1CCO`: 17.7 µM (active); `COc1cc2c(c(OC)c1OC)-c1ccc(N(C)CC(OC)OC)c(=O)cc1[C@@H](NC(C)=O)CC2`: 1.12 µM (active).
Next, `O=c1[nH]c(CN2CCN(c3ccccc3)CC2)nc2scc(-c3ccccc3)c12`: 16.4 µM (active); `COC(=O)c1sc(N)c(C(=O)OC)c1COC(=O)c1c(C)noc1C`: 4.44 µM (active).
Next, `COc1ccc(C2C(C#N)=C(N)Oc3cc(N)ccc32)cc1OC` (stereo not drawn): 12.5 µM (active); `CCc1ccc(N=Nc2ccc(O)c3[nH]cnc23)cc1`: 8.2 µM (active); `Cc1cccc(C)c1OCC(=O)N/N=C/c1ccc2c(c1)OCO2`: 3.53 µM (active).
Consider `O=C(N/N=C/c1ccc(Cl)cc1)c1cc2c(s1)-c1ccccc1CC2`, for which the Potency was 5.59 µM (active).
As for `COc1ccc2oc(-c3ccccc3[N+](=O)[O-])cc(=O)c2c1`, the Potency is 6.27 µM (active).
Next, `CCc1cc[n+](-c2nc3ccccc3nc2[N-]S(=O)(=O)c2ccc(Br)s2)cc1`: 8.2 µM (active); `Clc1ccccc1C1CC(c2ccccc2)=Nc2ccccc2N1` (stereo not drawn): “inactive”; `O=[N+]([O-])c1ccc(-c2ccc(/C=N/Nc3nc(NCc4ccccc4)nc(N4CCOCC4)n3)o2)cc1`: 18.4 µM (active).
Next, `CCOCCCNC(=O)/C(C#N)=C/c1ccc([N+](=O)[O-])o1`: 20.6 µM (active).
Next, `Cc1ccc(C(=O)NN(C)c2nc3ccccc3nc2C(F)(F)F)cc1`: 2.8 µM (active); `COc1ccc(/C=c2\s/c(=C/C(=O)c3ccc(C)cc3)[nH]c2=O)c(OC)c1`: 18.4 µM (active); `COc1cc(N2CCCC2)c(OC)cc1/C=C(/C#N)c1ccc(Br)cc1`: 2.06 µM (active).
Turning to `COc1cccc(/C(O)=C/c2nc3ccc(C(=O)NCCc4ccc(Cl)cc4)cc3[nH]c2=O)c1`, the Potency was 16.4 µM (active).
For the compound `O=C(COc1ccc(C(=O)c2ccccc2)cc1)NCc1ccc(F)cc1`, the Potency is 1.98 µM (active).
Turning to `Cc1ccc(C2NC(=O)c3ccccc3N2)s1` (stereo not drawn), the Potency is 17.7 µM (active).
As for `CCOC(=O)N1CCN(c2c(NCc3ccc(F)cc3)c(=O)c2=O)CC1`, the Potency is 17.7 µM (active).
Next, `CC1(C(=O)NCc2ccccc2)Cc2c(-c3ccc(C(N)=O)cc3)ccnc2O1` (stereo not drawn): 7.9 µM (active).
Next, `Cc1cc2c(cc(C(=O)OCC(=O)NCc3cccs3)n2C(C)C)o1`: 1.77 µM (active).
In the case of `CCCn1c(CN2CCN(C(=O)OCC)CC2)nc2cc(NC(=O)C(C)C)ccc21`, the Potency was 12.5 µM (active).
Next, `CN1/C(=C\C=C(/C#N)C(=O)Nc2ccc(Cl)cc2)C(C)(C)c2ccccc21`: 5.59 µM (active).
`CCCOc1ccc2cc(C(=O)NCc3ccccc3)c(=O)oc2c1`: the Potency result is “inactive”.
Next, `COc1ccccc1-c1cc(NC=O)c2ncc(-c3cccc(C(=O)N(C)C)c3)n2c1`: 14 µM (active); `COc1ccc(-c2n[nH]c3c2CN(C(=O)c2ccc(OC)c(OC)c2)CC3)cc1`: 4.44 µM (active); `Cc1cc(/C=C2\NC(=S)N(C)C2=O)ccc1N1CCCC1`: 2.5 µM (active).
Next, `Cc1nc(-c2ccc(Cl)cc2)sc1C(=O)NN`: 14 µM (active).
In the case of `CCC(C)Sc1cc(-c2nc3ccccn3c2NC2CCCCC2)ccc1OC` (stereo not drawn), the Potency result was “inactive”.
Turning to `C/C(=N/NC(N)=S)c1ccc(Br)s1`, the Potency entry was “inactive”.
Next, `O=[N+]([O-])c1ccc(C2=NN(c3ccccc3)C(c3ccco3)C2)cc1` (stereo not drawn): 1.58 µM (active); `COc1cc(CNCCSc2nnnn2C)ccc1OCc1c(F)cccc1Cl`: “inactive”.
For `COc1cc(C(=O)Nc2ccc3c(c2)ncn3C)cc(OC)c1OC`, the Potency was 5.59 µM (active).
Turning to `Cc1cc(/C=C/c2ccnc3ccccc23)ccc1N`, the Potency is 16.4 µM (active).
For the compound `CCOC(=O)c1ccc(NC(=O)CSc2nc(-c3ccc(F)cc3)cc(C(F)(F)F)c2C#N)cc1`, the Potency was 18.4 µM (active).
Next, `COc1ccc(N2C(=O)CC(Sc3nc(C)c4c(n3)CCCC4)C2=O)cc1` (stereo not drawn): 15.8 µM (active); `Cc1nc(SCC(=O)c2ccccc2)c(C#N)c(-c2ccco2)c1C(=O)NCc1ccco1`: “inactive”; `COc1cc(OC)cc(C(=O)N2CC(=O)Nc3ccccc32)c1`: 1.25 µM (active).
Turning to `CNC(=S)N/N=C/c1ccc(N2CCOCC2)s1`, the Potency entry is “inactive”.
Next, `COc1cc(/C=C2\C(=N)N3N=CSC3=NC2=O)cc(Br)c1OC(=O)c1ccco1`: “inactive”; `N#CC1=C(N)Oc2cc(N)ccc2C1c1cccc(Br)c1` (stereo not drawn): 1.98 µM (active).
On to `Cc1cc(NC(=O)/C(C#N)=C/c2ccc(-c3ccc(SC(F)F)cc3)o2)n(-c2ccccc2)n1`, for which the Potency is 7.31 µM (active).
Next, `N#C/C(=C\c1ccc(-c2ccc(F)cc2F)o1)c1nc2ccccc2[nH]1`: 20.6 µM (active); `CCOC(=O)/C=c1\s/c(=C\c2c(OC)ccc3ccccc23)c(=O)n1CC(=O)NCC1CCCO1` (stereo not drawn): 4.61 µM (active); `CCOc1ccc(CN2C(=O)c3ccccc3Sc3ccc(C(=O)O)cc32)cc1`: 7.31 µM (active).
Regarding `CCCC(=O)Nc1nc2ccc(NC(=O)c3ccccc3F)cc2s1`, the Potency is 4.44 µM (active).
`O=C(NC(=S)N1CCN(C2CCCCC2)CC1)c1ccccc1`: the Potency entry was “inactive”.
In the case of `COc1ccc(Nc2nc3cc(C)ccc3cc2C#N)c(OC)c1`, the Potency is 1.58 µM (active).
In the case of `Cc1cccc(C)c1OCCNC(=O)C(=O)NCc1ccco1`, the Potency is 2.8 µM (active).
Next, `COc1ccccc1Nc1cc2cc(Br)ccc2c(=O)[nH]1`: 7.04 µM (active); `CC(=O)c1sc2nc(-c3cccs3)cc(C(F)(F)F)c2c1N`: 16.4 µM (active).
For the compound `C/C(=N\NC(=S)NCc1ccccc1)c1cccs1`, the Potency entry was “inactive”.
Next, `COc1cc(OC)c(/C=C/c2ccc3ccccc3[n+]2C)c(OC)c1`: 11.6 µM (active); `C(=C\c1c[nH]c2ccccc12)/c1nccc2ccccc12`: 18.4 µM (active).
Next, `Cc1ccc(NC(=S)N=Nc2c(O)n(C)c3ccc(S(=O)(=O)N4CCOCC4)cc23)cc1`: “inactive”; `CN(C)c1ccc(/C=C/c2ccnc3ccc(N)cc23)cc1`: 23.1 µM (active).
For the compound `CCN(CC)c1ccc(/C=C/c2ccnc3ccccc23)cc1`, the Potency was 23.1 µM (active).
Next, `CC1Sc2ccc(C(=O)NCc3ccccn3)cc2NC1=O` (stereo not drawn): “inactive”; `Cc1cc(/C=C2\SC(=Nc3ccccc3)NC2=O)c(C)n1-c1ccc(S(N)(=O)=O)cc1`: 1.98 µM (active).
For the compound `COc1c(-c2ccc(O)c(O)c2)oc2cc(O)cc(O)c2c1=O`, the Potency was 12.5 µM (active).
Next, `CCn1c(O)c(/C=N/N=C/c2ccc(OC)cc2)c2cc(C3=NNC(=O)CC3)ccc21`: 6.51 µM (active).
